JMJD2A Tudor inh – inhibitors of human JMJD2A Tudor domain; O75164; AlphaScreen JMJD2A-Tudor / H3K4me3 peptide binding; Potency, µM (highest dose often 114 µM), most hits filed as inhibitors; actives 4.4% (n = 390,000); AID 504339; also: nearly all actives have a fitted effect of over 50% in size
BAZ2B inh – blocks human BAZ2B; AID 504333; AlphaScreen BAZ2B-H3K14Ac peptide displacement; actives 4.4% (n = 360,000); Potency, µM (titrated, usually from 114 µM), usual class: inhibitors; also: nearly all actives have a fitted effect of over 60% in size
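AlphaScreen displacement: compounds (up to 110uM) incubated 30 min at room temperature with a preformed 50 nM BAZ2B/50 nM biotinylated H3K14Ac peptide complex in PBS pH 7.4 with Tween-20. Donor and acceptor beads at 10 ug/mL final added, 20 min light-protected before reading.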
Sfp inh – Sfp phosphopantetheinyl transferase inhibition | Biochemical Sfp PPTase activity, qHTS | Potency, µM, most hits filed as inhibitors | AID 1490 | Q9F4F7 | actives 3.5% (n = 310,000);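 also: the enzyme is Sfp with the accession as filed and its product quenches rhodamine fluorescence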
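Buffer: 50 mM Hepes-Na pH 7.6, 10 mM MgCl2, 0.01% Nonidet P-40, 0.01% BSA. Enzyme 15 nM, pre-exposed to compound 15 min; substrates then added and fluorescence change tracked over 30 min.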
HP1b binding inh – inhibitors of HP1-beta chromodomain binding to methylated histone tails; AID 540317; actives 0.56% (n = 390,000); AlphaScreen HP1-beta / biotin-H3K9me3 peptide binding; P83916; Potency, µM (titrated, usually from 114 µM), usual class: inhibitors; also: nearly all actives have a fitted effect of over 70% in size
Target sequence (P83916 whole entry, looked up): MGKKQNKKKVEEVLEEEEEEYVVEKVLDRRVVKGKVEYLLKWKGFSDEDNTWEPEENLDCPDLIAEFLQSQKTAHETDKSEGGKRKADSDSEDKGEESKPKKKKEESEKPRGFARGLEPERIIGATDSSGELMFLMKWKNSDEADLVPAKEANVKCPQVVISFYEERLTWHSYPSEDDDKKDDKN
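Compound inhibition of the preformed complex between 50 nM HP1-beta and 50 nM biotinylated H3K9me3 peptide was read by AlphaScreen. Buffer was PBS pH 7.4 with 0.01% Tween-20. Incubations ran 30 min at room temperature, with 10 ug/mL donor/acceptor beads.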
G9a block – blocks human histone lysine methyltransferase G9a; G9a H3K9 monomethylation, AlphaScreen, 2 h; AID 504332; Potency, µM (highest dose often 102 µM), most hits filed as inhibitors; Q96KQ7; actives 8.8% (n = 350,000); also: nearly all actives have a fitted effect of over 75% in size
Target sequence (Q96KQ7 913-1193 limits assumed): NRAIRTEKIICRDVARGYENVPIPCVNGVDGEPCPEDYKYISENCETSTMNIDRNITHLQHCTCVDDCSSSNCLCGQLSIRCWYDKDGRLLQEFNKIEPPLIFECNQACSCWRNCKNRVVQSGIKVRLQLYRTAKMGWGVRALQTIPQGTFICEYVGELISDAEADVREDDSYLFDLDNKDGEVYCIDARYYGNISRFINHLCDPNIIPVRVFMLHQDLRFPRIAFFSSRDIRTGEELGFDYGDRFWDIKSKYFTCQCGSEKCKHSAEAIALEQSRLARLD
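AlphaScreen detection with an anti-monomethyl H3K9 antibody quantified product after a 2 h room-temperature reaction containing 500 nM biotinylated H3K9 peptide, 20 µM SAM and 20 nM enzyme, which had been preincubated 15 min with compound.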
Hits are given with their value; - = inactive; ? = inconclusive; . = no result shown; ! = a repeat was not active; [ ] = another dose, or the depositor's remark. This is a sample that favours compounds with a hit; in the whole collection about 12% have one here. Calls follow the shape of the dose curve; as a rule, active = well fitted curve in the direction sought with a large enough effect; inconclusive = small, poorly fitted or top-dose-only effect, or another doubt; inactive = no such curve, though single readings can be large; an effect the other way counts as inactive or inconclusive.

SMILES | JMJD2A Tudor inh | BAZ2B inh | Sfp inh | HP1b binding inh | G9a block
O=C(/C=C/c1ccc(Cl)cc1)c1cccnc1 | - | - | ? | - | 45µM
O=C(Nc1cc(S(=O)(=O)N2CCOCC2)ccc1N1CCOCC1)c1cccs1 | 89µM | - | . | - | -[2.33 µM]
COc1ccc(/C=C2\SC(=Nc3ccccc3)NC2=O)cc1 | . | - | - | . | .
COC(=O)C1=C(C)N(Cc2ccccc2)C(=NCc2cc(OC)c(OC)c(OC)c2)N[C@H]1c1cccc(F)c1 | - | - | - | - | -[12.7 µM]
O=C1C=CC2(O[C@H](c3ccccc3)[C@@H](c3ccccc3)O2)[C@H](Sc2ccccc2O)C1 | 79µM | . | . | ? | .
S=c1[nH]nc(C(c2ccccc2)C2CCCCC2)o1 (centres undefined) | - | - | - | - | 45µM
CCOC(=O)N1CCC(NC(=O)C2CCN(C(=O)c3cc4oc(C)cc4n3Cc3c(F)cccc3Cl)CC2)CC1 | ? | ? | 20µM | - | 35µM
COc1cccc(C(=O)NCc2n[nH]c(=S)n2-c2cccc(C)c2)c1 | 18µM | - | - | - | ?
CC(C)CN1CCN=C1N(C)C | - | - | . | - | -[2.33 µM]
CC(=O)C(Sc1ccc2nnc(-c3cccnc3)n2n1)C(C)=O | - | . | - | - | 71µM
CCSc1ccccc1C(=O)N1CCN(Cc2ccc3c(c2)OCO3)CC1 | - | - | ? | - | 7.9µM
CCOc1cc(C(=S)N2CCCCC2)ccc1OS(=O)(=O)c1ccc(Cl)cc1 | - | - | - | - | -
Cc1nc(N2C(=O)C(=O)/C(=C(/O)c3ccccc3)C2c2ccco2)sc1C (centres undefined) | ? | - | - | - | ?
O=c1[nH]c2ccc(Br)cc2c(-c2ccccc2)c1CN1CCOCC1 | ? | - | - | - | 50.1µM
COCCCNC(=S)Nc1cccc2ncccc12 | - | - | - | - | ?
CN(C(=O)C1CCN(S(=O)(=O)c2cccc3nonc23)CC1)C1CCCCC1 | - | - | - | - | .
CC(Sc1nc2ccccc2s1)C(=O)c1c(N)n(C)c(=O)n(C)c1=O (centres undefined) | - | - | - | - | ?
CCc1ccc(Nc2nnc(SCc3cc(=O)n4ccsc4n3)s2)cc1 | - | - | - | - | 2µM
O=C(NC(=S)N1CCN(C/C=C/c2ccccc2)CC1)c1ccco1 | - | - | - | - | 44.7µM
CCN(Cc1ccccc1)S(=O)(=O)CCNC(=O)c1ccc(OC)cc1 | - | - | . | - | -
O=C(COC(=O)c1ccc(Cl)cc1O)Nc1cccnc1Cl | - | - | - | - | 50µM
COC(=O)CSc1nnc(-c2ccccn2)n1Cc1ccco1 | - | - | - | - | ?
O=c1oc2cc([N+](=O)[O-])ccc2nc1/C=C(O)/C=C/c1ccccc1 | . | 50µM | 50µM | . | 35µM
CCOc1ccc(C(=O)c2cn(CC(=O)Nc3ccc(Cl)cc3)c3cc4c(cc3c2=O)OCO4)cc1 | - | - | . | - | -
CCCN(CC(=O)Nc1ccc(C(C)=O)cc1)CC(=O)Nc1ccccc1C | - | - | - | - | -
SMILES | JMJD2A Tudor inh | BAZ2B inh | Sfp inh | HP1b binding inh | G9a block
COc1cc(OC)c2c(C)cc(=O)oc2c1C(CCN1CCOCC1)c1ccc(N(C)C)cc1 (centres undefined) | 50µM | 40µM | - | ? | -[12.7 µM]
Cc1ccccc1NC(=O)c1ccc(NC(=O)c2ccco2)cc1 | - | - | - | - | ?
COc1cc2c(cc1OC)C(c1ccccc1[N+](=O)[O-])N(C(C)=O)CC2 (centres undefined) | - | - | 45µM | - | -[0.501 µM]
CCOc1ccc(C(=O)CCC(=O)Nc2ncccc2O)cc1 | - | 56µM | . | - | -[2.33 µM]
O=C(NCCc1ccc(F)cc1)c1cc(-c2ccncc2)nc2ccccc12 | . | - | - | . | -
Cc1cccc(NC(=O)C(C)SCc2nc3sc4c(c3c(=O)[nH]2)CCCC4)n1 (centres undefined) | - | - | . | - | 56µM
CCN1CCN(C(=S)c2ccc(OCC(=O)NCc3ccccc3)cc2)CC1 | - | - | 22.4µM | - | 10µM
COc1ccc(-c2csc3ncnc(N4CCN(c5ccccc5[N+](=O)[O-])CC4)c23)cc1 | ? | ? | - | ? | 14.1µM
O=C(O)c1ccc2c(=O)n(Cc3ccccc3)c(SCc3ccc([N+](=O)[O-])cc3)nc2c1 | - | - | - | - | ?
O=C(c1ccc(F)cc1)C1CCN(CCn2c(=O)[nH]c3ccccc3c2=O)CC1 | . | . | - | . | -
COCCN1C(=O)C(=O)/C(=C(/O)c2ccc(S(=O)(=O)N3CCCCC3)cc2)C1c1ccc(O)c(OC)c1 (centres undefined) | 89µM | - | - | - | 71µM
O=C(N/N=C/c1ccccn1)c1sc2ccccc2c1Cl | ? | 40µM | - | - | .
Cn1cc(CN2CCc3c([nH]c4ccccc34)C2C2CCCCC2)cn1 (centres undefined) | - | 45µM | ? | - | 45µM
Cc1cc(O)c2c(c1)C(=O)[C@@]13Oc4c5c(c(O)c6c(O)cc(C)cc46)C(=O)C[C@H](O)[C@H]5[C@@H]1[C@@H](O)CC(=O)C3=C2O | 16µM | . | . | - | .
O=[N+]([O-])c1ccc(N2CCCCC2)cc1 | - | - | - | - | -
O=C(CSc1nnc(CNC(=O)c2ccco2)o1)c1ccccc1 | - | - | 71µM | - | -
Cc1ccc2cc(CN(CC3CCCO3)S(=O)(=O)c3ccc4c(c3)OCCO4)c(=O)[nH]c2c1C (centres undefined) | - | . | . | - | .
O=C1CC(=O)CC(c2ccccc2)C1 | - | - | - | - | -
CC(=O)Nc1nnc(SCc2ccc(C(=O)Nc3ccccc3F)cc2)s1 | - | - | - | - | 45µM
O=C(CCCN1C(=O)/C(=C/c2ccccc2)SC1=S)Nc1ccccc1O | - | - | - | - | -
CC(=O)NS(=O)(=O)c1ccc(NC(=O)c2ccccn2)cc1 | ? | 50µM | - | - | 50µM
O=C(c1cccnc1)N1CCN(C(=O)c2cccc(Cl)c2)CC1 | - | - | - | - | .
CC(=O)Nc1nc(C)c(C(C)(C)C)s1 | - | - | ? | - | -
CC(=O)Nc1ccc(N2CCCC(C)C2)c([N+](=O)[O-])c1 (centres undefined) | ? | 35µM | - | ? | ?
O=C1CNC(=O)/C1=C/c1ccc(Br)cc1 | - | - | - | - | .
COc1cc2c(cc1OC)C(Cc1ccccc1[N+](=O)[O-])=NCC2 | - | . | . | - | .
O=C(c1cccc(F)c1)N1CCC(N2CCOCC2)CC1 | 7.9µM | 50µM | 56µM | ? | ?
CCn1c(=NC(=O)CSC(C)=O)sc2cc(F)ccc21 | - | - | - | - | -
COc1ccc(-n2c(SCC(=O)Nc3ccc(C(=O)O)cc3)nnc2-c2ccccc2)cc1OC | - | 56µM | - | - | ?
Cc1cc(C)cc(C(=O)NCC(=O)OCC(=O)Nc2cccnc2Cl)c1 | 10µM | - | - | - | -

Screens deposited in PubChem by National Center for Advancing Translational Sciences (NCATS).
